In PubChem BioAssay AID734 (The Scripps Research Institute Molecular Screening Center, 2007):
The whole screen tested about 5,100 compounds, of which fewer than 10 were called active.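 Rule for the calls: active = inhibition above the mean inhibition over all tested compounds plus 3 SD (cut at about 75% in these data); inactive = the rest.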 Not all results are given here.

molecular target: Collagenase 3 (Homo sapiens) (UniProt P45452); assay: MMP13 inhibitors among fluorescent compounds, confirmation, biochemical, possible fluorescent artifacts, delta fluorescence (AID 734); settings: MMP13 fTHP FRET cleavage, delta fluorescence 4 h; active compounds read high;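 each compound tested at 4 µM nominal in triplicate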;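 note: 0% = DMSO only wells and 100% = 8 µM reference MMP13 inhibitor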

Structure (SMILES) | inhibition
Cc1ccc2c(c1)-c1cc(C)nn1C(c1ccc3c(c1)OCO3)N2 (stereo unspecified) | 6.53% (inactive)
O=C(O)c1ccc(CSc2nnc(-c3ccncc3)n2CC2CCCO2)cc1 (stereo unspecified) | 5.15% (inactive)
COc1ccc2[nH]c(=O)c(-c3noc(-c4ccccc4)n3)cc2c1 | 3.55% (inactive)
CN(C)c1ccc(-c2nn3c(C4CCCCC4)nnc3s2)cc1 | 4.05% (inactive)
CC1CCCN(C/C(O)=C(\C#N)c2nc3ccccc3[nH]2)C1 (stereo unspecified) | 4.57% (inactive)
COC(=O)c1[nH]c2ccc(Cl)cc2c1NC(=O)CCN1CCN(C2CCCCC2)CC1 | 6.19% (inactive)
COCCCNC(=O)CSC1=Nc2ccccc2C2=NC(CC(=O)NCc3ccccc3)C(=O)N12 (stereo unspecified) | 0.89% (inactive)
CCOC(=O)CN=C1CC(C)(C)CC2=C1Sc1ncnc(N(C)C)c1N2 | 8.62% (inactive)
COc1nc(-c2ccc(C)cc2)ccc1-c1noc(-c2ccco2)n1 | -3.29% (inactive)
CCOC(=O)COc1ccc(-c2nnc(-c3ccccc3)o2)cc1 | -0.26% (inactive)
COc1ccc(OC)c(-c2cc(C(=O)NCc3ccco3)no2)c1 | 12% (inactive)
O=S(=O)(NC1c2cccc3cccc(c23)C1N1CCNCC1)c1ccccc1 (stereo unspecified) | 8.95% (inactive)
COc1ccc(-c2cc(C(F)(F)F)nc(SCC(=O)NCc3ccco3)n2)cc1OC | 8.84% (inactive)
N=C1C(c2nc3ccccc3c(=O)[nH]2)=C(O)CN1CCc1ccccc1 | -5.72% (inactive)
O=C(Nc1ccc(-c2nc3cccnc3s2)cc1)c1ccco1 | 4.83% (inactive)
CCOC(=O)c1oc2cccc(OC(C)=O)c2c1C | 8.37% (inactive)
O=C(CSc1ccc2nnc(-c3cccc(F)c3)n2n1)NCC1CCCO1 (stereo unspecified) | 0.9% (inactive)
COc1ccc(-c2noc(CCC(=O)NCc3cccnc3)n2)cc1 | -0.6% (inactive)
Cc1cc(NC(=O)CSc2ccc3nnc(-c4cccnc4)n3n2)no1 | 0.22% (inactive)
O=c1[nH]c(=O)n(Cc2ccccc2)c2nc(-c3ccco3)cc(C(F)(F)F)c12 | -103% (inactive)
CCN1CCc2c(sc3c2c(NCc2ccco2)nc2nnnn23)C1 | 10.9% (inactive)
COc1cc2ccccc2cc1C(=O)OCC(=O)N1CCOCC1 | 6.42% (inactive)
COC(=O)c1cc2c(C)nn(-c3ccccc3)c2s1 | 5.12% (inactive)
N#Cc1cc2c(nc1SCC(=O)Nc1nccs1)CCCCC2 | -11% (inactive)

Structure (SMILES) | inhibition
CCOC(=O)CSc1nc2cc3c(cc2cc1C#N)OCO3 | 5.66% (inactive)
N#Cc1nc(-c2cccs2)oc1N1CCOCC1 | -82.1% (inactive)
CCOC(=O)c1[nH]c2ccc(OCC)cc2c1NC(=O)CN1CCN(c2ccccn2)CC1 | -14.1% (inactive)
CCOc1ccc(C2CC(c3cccc(Cl)c3)n3nc(N)nc3N2)cc1 (stereo unspecified) | 4.79% (inactive)
O=C(CCCOc1ccccc1)Nc1nccs1 | 3.79% (inactive)
O=C(CC1Nc2ccccc2NC1=O)NC1CCCCC1 (stereo unspecified) | 4.1% (inactive)
CCOCCCn1c(C)nc2c(c1=O)c1nc3ccccc3nc1n2CCC1=CCCCC1 | -2.22% (inactive)
O=C(NCCN1CCOCC1)c1cc2ccccc2[nH]1 | 3.77% (inactive)
CCS(=O)(=O)Nc1cc(-c2nc3cccnc3s2)ccc1C | -0.51% (inactive)
COc1ccc(-c2nc3nc(C)cc(C)n3n2)cc1 | 1.15% (inactive)
c1ccc(-c2noc(-c3cccc4ccccc34)n2)nc1 | 6.64% (inactive)
Cc1nn(-c2ccccc2)c2sc(-c3n[nH]c(=S)o3)cc12 | 75.6% (active)
CCOC(=O)c1cccnc1SCc1cc(=O)n2ccccc2n1 | 3.91% (inactive)
c1ccc(-n2nc3c(ccc4cnnc43)[nH]2)cc1 | -1.01% (inactive)
O=S(=O)(c1ccccc1C(F)(F)F)N1CCOCC1 | 6.08% (inactive)
CCOC(=O)Cc1c(C)nc2c(-c3ccc(Cl)cc3)c[nH]n2c1=O | 17.8% (inactive)
CC(C)COc1ccc(-c2nnc(-c3ccco3)o2)cc1 | 3.48% (inactive)
CC(=O)Nc1ccc(Nc2ncnc3c2cnn3-c2cccc(C)c2)cc1 | 8.03% (inactive)
CC(C)CCSc1nc2c(c(=O)[nH]c(=O)n2C)n1CCc1ccccc1 | 5.17% (inactive)
CC(=O)c1ccc(N2CCN(C(=O)c3cc(-c4ccc5c(c4)OCO5)nc4ccccc34)CC2)cc1 | 4.89% (inactive)
COCCCNC(=O)c1ccc2nc3ccccc3c(=O)n2c1 | -3.91% (inactive)
CN1CCN(CCCNC(=O)Nc2cccc3ccccc23)CC1 | 4.59% (inactive)
Cn1c(=O)c2c(nc(SCCN3CCOCC3)n2Cc2ccccc2Cl)n(C)c1=O | 4.43% (inactive)
CCCn1c(=N)c(C(=O)NCC2CCCO2)cc2c(=O)n3cccc(C)c3nc21 (stereo unspecified) | 0.11% (inactive)

Structure (SMILES) | inhibition
COCCOC(=O)c1cc(C(=O)c2cc(F)ccc2O)coc1=N | 6.65% (inactive)
Fc1cccc2sc(Nc3nnc(-c4ccco4)o3)nc12 | 0.58% (inactive)
c1ccc(-n2nnnc2SCc2cn3cccnc3n2)cc1 | 9.28% (inactive)
O=c1c2[nH]c3ccccc3c2ncn1Cc1cccnc1 | 5.84% (inactive)
COc1cc(OC)cc(C(=O)NCC(=O)N2CCC(C)CC2)c1 | 7.88% (inactive)
CC(C)CCNC(=O)C(c1ccco1)N(Cc1ccccc1)C(=O)c1snc(C(N)=O)c1N (stereo unspecified) | 2.54% (inactive)
CC(C)c1nc(N2CCOCC2)c(C#N)c2c1CCC2 | -3.95% (inactive)
COc1ccccc1-c1nnc(Nc2nc3c(OC)cccc3s2)o1 | 2.8% (inactive)
Cc1cccc(-n2c(SCCC(=O)O)nnc2-c2cccs2)c1C | 6.84% (inactive)
COc1cccc2sc(Nc3nnc(-c4ccccc4Cl)o3)nc12 | 3.62% (inactive)
COc1ccc(-c2nnc(Nc3nc4c(OC)cccc4s3)o2)c(OC)c1 | 34.9% (inactive)
Fc1cccc2sc(Nc3nnc(-c4ccccc4)o3)nc12 | 74.7% (active)
CC(=O)Nc1nc2n(n1)C(c1ccccc1)C=C(c1ccccc1)N2 (stereo unspecified) | 0.41% (inactive)
CCS(=O)(=O)Nc1c(C(=O)O)[nH]c2ccccc12 | 3.79% (inactive)
O=C(Oc1cccnc1)c1ccco1 | 3.63% (inactive)
COc1ccccc1Nc1nc(-c2cccs2)cs1 | 4.53% (inactive)
Cc1cccn2c(=O)c(C=Nc3ccc(Cl)cc3)c(NCCO)nc12 | -0.72% (inactive)
COc1cccc(=O)c2c(C)oc(C)c12 | 6.64% (inactive)
CCOc1ccc(C2C(C(=O)OC)=CN(CCOC)C=C2C(=O)OC)cc1 | -14.5% (inactive)
CC1CCCC(C)N1C(=O)CSc1nnc(-c2c[nH]c3ccccc23)o1 (stereo unspecified) | 5.55% (inactive)
COc1ccc(-c2cc(C(F)(F)F)nc(SCC(=O)Nc3cc(C)on3)n2)cc1OC | 11.1% (inactive)
CCOC(=O)CSc1nc(-c2ccc3c(c2)OCO3)ccc1C#N | 86.3% (active)
CC1=CC2=NC(=O)CC(C)(C(=O)N(CC(=O)NC(C)(C)C)C3CCCC3)N2C=C1 (stereo unspecified) | 2.69% (inactive)
COC(=O)c1c(-n2cnnn2)sc(C)c1C | 2.3% (inactive)

Structure (SMILES) | inhibition
CCOc1ccc(CC(=O)N2CCN(c3ccc(N4CCOCC4)nn3)CC2)cc1OCC | 11.4% (inactive)
CCOc1ccc(-c2cc(C(=O)NCCCN3CCN(CC)CC3)c3ccccc3n2)cc1 | -9.76% (inactive)
CCCC(=O)N1CCN(c2nc(CC(C)C)c3c(c2C#N)CCC3)CC1 | 0.13% (inactive)
COc1ccc(-c2ccc(-c3noc(-c4ccccc4C)n3)c(OC)n2)cc1 | 79.6% (active)
COC(=O)c1nn(-c2ccc(-c3ccccc3)cc2)cc1O | -1.13% (inactive)
CN(C)c1ccc(C(=O)N2CC(=O)N(CCc3ccccc3)C(=O)C2)cc1 | 0.16% (inactive)
CC1(C)Cc2c(C#N)c(N3CCN(C(=O)c4ccco4)CC3)nc(Cc3ccccc3)c2CO1 | -9.09% (inactive)
N#Cc1nc(-c2ccccc2F)oc1NCc1ccccc1 | -7.81% (inactive)
Cc1nc2c(C(=O)O)cnn2c(C)c1Cc1ccccc1F | 5.94% (inactive)
CC(C)(/C=N/O)/[N+]([O-])=C/c1ccccc1C(F)(F)F | 8.54% (inactive)
COC(=O)c1[nH]c2ccc(C)cc2c1NC(=O)CN1CCN(Cc2ccccc2)CC1 | 5.26% (inactive)
CCC(=O)N/C(N)=N/c1nc(C)c2cc(OC)ccc2n1 | 1.9% (inactive)
COC(=O)c1cc2c(s1)CS(=O)C2 (stereo unspecified) | 5.21% (inactive)
CC(=O)Nc1nonc1-c1nc2ccccc2n1Cc1nnc(C)o1 | 4.74% (inactive)
COc1cccc(NC(=O)CSc2nnc(Cc3cccn3C)n2-c2ccc(F)cc2)c1 | 1.13% (inactive)
O=C(c1ccc(Br)o1)N1CCN(Cc2ccc3c(c2)OCO3)CC1 | 3.6% (inactive)
Cc1cccc2cc(C#N)c(NCCNS(=O)(=O)c3ccc4c(c3)OCCO4)nc12 | 3.35% (inactive)
COc1cccc2sc(Nc3nnc(-c4cccs4)o3)nc12 | -71.9% (inactive)
COc1ccc(CCNc2oc(-c3ccc(OC)c(OC)c3)nc2C#N)cc1 | 1.68% (inactive)
CC(Oc1ccc2oc(-c3ccccc3)c(C(=O)O)c2c1)C(=O)O (stereo unspecified) | -5.25% (inactive)
Cc1ccc(-c2cc(C(=O)N3CCOCC3)c3ccccc3n2)cc1 | 7.4% (inactive)
Cc1ccc2nc(N3CCN(Cc4nnnn4Cc4ccccc4)CC3)c(C#N)cc2c1 | 1.5% (inactive)
Cc1nn(-c2ccccc2)c2sc(C(=O)OC3CCOC3=O)cc12 (stereo unspecified) | -15.6% (inactive)
Cc1cc(C)c2c(N)c(C(=O)Nc3nccs3)sc2n1 | -7.23% (inactive)
